According to PubChem BioAssay AID720580 (National Center for Advancing Translational Sciences (NCATS), 2013):
In all, about 330,000 compounds went through this assay and about 1,500 (0.45%) were called active. Roughly 6% stayed inconclusive and do not appear here. The full list was thinned out, with actives kept by preference. Values without a mark were called inactive. Calls come from the whole dose curve; tested in A549 cells.

assay: qHTS for Stage-Specific Inhibitors of Vaccinia Orthopoxvirus: Venus Reporter Primary qHTS; settings: Vaccinia virus Venus reporter expression, fluorescence; series mostly up to 36.5 µM; activity change, negative = inhibition: at the top concentration; note: nearly all actives have a fitted effect of over 30% in size
% is set by controls: 0 for no effect and ±100 for the full control effect; potency is the fitted concentration of half-maximal effect.

Compound	activity change, negative = inhibition	Potency
CN(C(=N)N)c1ccc(/C=C2\C=Cc3ccccc32)cc1	-17.4%	–
CC(C)C[C@H](NC(=O)Nc1cccc(C(F)(F)F)c1)C(=O)O	-0.745%	–
CC1=C(C(=O)N(C(C)C)C(C)C)CC(CC(=O)NCCCCc2ccccc2)C(=O)N1CCC1=CCCCC1 (configuration not stated)	-14.9%	–
CCCCCn1nnnc1-c1nc2cc3ccccc3cc2[nH]c1=O	64.3%	–
COC(=O)c1ccc(COc2ccc(/C=N/NC(=O)C(=O)Nc3ccc(OC)cc3)cc2OC)o1	4.27% [at 7.34 µM]	–
CN(Cc1ccccc1)c1ccc(/C=C/c2ccnc3ccccc23)cc1	-10.8%	–
Cc1[nH]c(=O)c(C(=O)/C=C/c2ccccc2)c2c1CCCC2	–	6.31 µM (active)
COc1ccc(-c2c(C)cc3oc(=O)cc(-c4ccccc4)c3c2C)cc1F	-20.5%	–
C=CCC[C@H](Cc1ccc(F)cc1)C(=O)OC[C@@H](NC(=O)[C@@H](CC=C)CC(=O)N[C@H](CO)Cc1ccccc1)C(C)(C)C	–	11.2 µM (active)
CCN(CC)c1ncnc2c1ncn2[C@H]1CN(Cc2cccs2)C[C@@H](CO)O1	-4.26%	–
C[C@]12CC[C@H](O)C[C@H]1CC[C@@H]1C2CC[C@]2(C)[C@@H](C3=CC(=O)OC3)[C@@H](O)C[C@]12O (some centres not stated)	–	3.16 µM (active)
COc1ccccc1Cc1c(-c2ccc(Cl)cc2)nc2c3ccccc3ccn12	-4.99%	–
COc1ccc(Br)c(Cn2c(C)c(C(=O)NCc3cccs3)sc2=O)c1	-4.37%	–
COc1ccc(C(O)C(O)(C(=O)OC(C)C)c2ccc(C)cc2)cc1 (configuration not stated)	-12.4%	–
COC(=O)C1(C(=O)OC)C/C=C\CN(S(=O)(=O)c2ccccc2[N+](=O)[O-])CCC1	5.58%	–
CCOC(=O)C1C(C)C(C(C)(C)C)N(S(=O)(=O)c2ccc(C)cc2)C1c1ccccc1 (configuration not stated)	-24.5%	–
NC(=S)N/N=C/c1coc2cc(Cl)ccc2c1=O	-2.91%	–
O=C1NC(Nc2nc3ccccc3s2)(C(F)(F)F)C(=O)N1C1CCCCC1 (configuration not stated)	–	10 µM (active)
COc1cccc(OCc2nnc3n2N=C(c2ccccc2)C(CC(=O)O)S3)c1 (configuration not stated)	-0.775%	–
C#CCOCCOCCOCCNc1nc(N2CCN(C(=O)Cn3cc(CCO)nn3)CC2)nc(N2CCN(C(=O)Cn3cc(CCCN=C(N)N)nn3)CC2)n1	-1.69%	–
CS(=O)c1ccc(/C=C2\C=Cc3ccccc32)cc1 (configuration not stated)	3.52%	–
COC(=O)c1ccc(NC(=O)CSc2nnc(CNc3ccc(OC)cc3)n2C)cc1	–	12.6 µM (active)
CCC(C(=O)NC(C)(C)C)n1c(-c2ccccc2)nc2ccccc21 (configuration not stated)	-3.62%	–

Compound	activity change, negative = inhibition	Potency
Cc1cn(COC/C=C/c2ccccc2)c(=O)[nH]c1=O	-11%	–
CCOc1cc(N2CCOCC2)c(OCC)cc1NC(=O)COc1cccc2cccnc12	–	12.6 µM (active)
CCC(C)CN1C(=O)CSCC1(C)C(=O)NCc1ccccc1 (configuration not stated)	-10.8%	–
OCC(O)C(O)C(O)C(O)C=Nc1ccc(/C=C/c2ccnc3ccccc23)cc1 (configuration not stated)	2.54%	–
C/C(=N\NC(=O)c1ccccc1F)c1ccccn1	-13.5%	–
CC(C)(C)c1ccc(C(=O)C[N+]2(C)CCCc3ccccc32)cc1 (configuration not stated)	-21.8%	–
CCOc1cc(N2CCOCC2)c(OCC)cc1NC(=O)c1cc(C)nc2ccccc12	-7.77%	–
COc1ccc(-c2cc3nc(NCCOc4ccccc4)ccn3n2)cc1	-8.89%	–
O=C(Nc1ccc(C(=O)N2CCOCC2)cc1)Nc1cccc(C(F)(F)F)c1	-15.9%	–
COC(=O)c1ccc2nc(-c3ccc(F)cc3)c(Cc3ccc(C)cc3)n2c1	-7.97%	–
S=C(NCc1cccnc1)Nc1ccc(Cl)cc1Cl	-2.92%	–
c1cncc(CNCCc2c[nH]c3ccccc23)c1	-2.23%	–
COc1ccc(C(C)C)cc1-c1ccc2nncn2c1	-10.8%	–
CCc1oc(-c2ccc(OC)cc2)c(C(=O)OCCCCCO)c1C(C)OCCO (configuration not stated)	3.76%	–
CN(Cc1ccccc1F)c1cc2c(c3c1ccn3C)C1CCC2O1 (configuration not stated)	-5.91%	–
CCCc1nc2sc3c(c2c(=O)n1NC(=O)CCCl)CCCC3	–	7.94 µM (active)
COC(=O)c1ccc2nc(-c3ccccc3)c(Cc3ccc(OC)cc3C)n2c1	1.02%	–
COc1ccc(C(=O)c2c3ccc([N+](=O)[O-])cc3[n+]([O-])n2CCCN)cc1	–	10 µM (active)
O=C(Nc1ccccc1)c1ccc2c(c1)OCCCO2	-17.9%	–
O=C(N/N=C/c1cccc(OCc2ccccc2)c1)c1ccc(Br)o1	-10.1%	–
CN(C)C1=C2C=CC=CC2/C(=C2/C=Cc3ccccc32)C=C1 (configuration not stated)	-11.3%	–
C#CCOCCOCCOCCNc1nc(N2CCN(C(=O)CCCCCCCCCCNC(=O)[C@H](CCCCN)n3cc(C)nn3)CC2)nc(N2CCN(C(=O)CCCCCCCCCCNC(=O)[C@H](CO)n3cc(CCCSC)nn3)CC2)n1	–	7.94 µM (active)
COc1ccc(NC(=O)CN2C(=O)NC(C)(c3ccccc3)C2=O)cn1 (configuration not stated)	-4.42%	–

Compound	activity change, negative = inhibition	Potency
CCCCn1c(N)c(N(CCOC)C(=O)c2cccc(OCc3ccccc3)c2)c(=O)[nH]c1=O	-6.07%	–
COC(=O)Cc1ccc(OC2(C)CCN(Cc3ccc4c(c3)OCCO4)C2)cc1 (configuration not stated)	-6.83%	–
CCC(C)N(c1ccc(/C=C/c2ccnc3ccccc23)cc1)C(C)CC (configuration not stated)	25.9%	–
CC(C)(C)c1ccc(C(=O)C[n+]2cccc3cc(Cl)ccc32)cc1	313%	–
CCOC(=O)[C@]12CCC=C1N(Cc1cccc3ccccc13)C(=O)[C@H](CC(=O)NCc1cccc(C(F)(F)F)c1)C2	-28.4%	–
CCCc1ccc(C(O)c2ncc(-c3cccc(OC)c3)[nH]2)cc1 (configuration not stated)	-7.29%	–
CC(=O)Nc1ccc(-c2csc(NC=C3C(=O)OC(C)(C)OC3=O)n2)cc1	–	4.47 µM (active)
COc1ccc(C(C)(NC(C)=O)c2nc(-c3ccc(S(C)(=O)=O)cc3)cs2)cc1 (configuration not stated)	8.43%	–
Cc1cc(Br)cn2c(Cc3ccsc3)c(-c3ccc(C#N)cc3)nc12	-6.63%	–
Cc1cc2nc(-c3ccc(Cl)cc3)c(Cc3cccc(F)c3)n2c(C)c1Br	6.13%	–
COc1cccc(/C=C2\SC(=S)N(CCCC(=O)N3CCOCC3)C2=O)c1	–	12.6 µM (active)
CCOCCC(=O)Nc1ccc2c(c1)c(=O)n(C)n2-c1ccc2ccccc2c1	-25.4%	–
CCOc1ccc(S(=O)(=O)Nc2ccc(OC)nc2)cc1	-12.8%	–
CC1(C(=O)O)CCCN(C(=O)/C=C/c2ccccc2)C1 (configuration not stated)	-5.44%	–
COc1ccc2c(c1O)-c1cccc3c1[C@@H](C2)N(C)CC3	-9.77%	–
CN(N=O)c1ccc(C=C2c3ccccc3-c3ccccc32)cc1	-10.5%	–
CCC(C)N1C(=O)S/C(=C/c2ccc(Sc3nc4ccccc4[nH]3)o2)C1=O (configuration not stated)	–	11.2 µM (active)
C#CCOCCOCCOCCNc1nc(N2CCN(C(=O)[C@H](C(C)C)n3cc(CCO)nn3)CC2)nc(N2CCN(C(=O)[C@H]([C@@H](C)CC)n3cc(CCCN=C(N)N)nn3)CC2)n1	-7.34%	–
OC(CBr)C[n+]1cccc2cc(Br)ccc21 (configuration not stated)	-19.5%	–
C#CCOCCOCCOCCNc1nc(N2CCN(C(=O)[C@H](CCCCN)n3cc(CCC(=O)O)nn3)CC2)nc(N2CCN(C(=O)[C@H](CCCCN)n3cc(CC(C)O)nn3)CC2)n1 (some centres not stated)	-7.26%	–
CCN(CC)c1ccc(/C=C/c2c(C)cnc3ccc(C)cc23)cc1	-14.2%	–
COc1ccc(-c2coc3c(C(=O)NC(C)C)cccc23)c(C)c1	-4.73%	–
COc1ccc(NS(=O)(=O)c2ccc3oc(SCC(N)=O)nc3c2)cc1	–	4.47 µM (active)

Compound	activity change, negative = inhibition	Potency
CCOP(=O)(OCC)C(Cc1ccccc1)N=C(c1ccccc1)c1ccccc1 (configuration not stated)	11.1%	–
CC(=O)c1cccc(-c2cnc3c(NC=O)cc(-c4cccc(C(=O)N(C)C)c4)cn23)c1	-4.87%	–
CC(C)n1cnc2c(Nc3cccc(Cl)c3)nc(N(CCO)CCCO)nc21	–	11.2 µM (active)
CCCc1c(-c2ccccc2F)ncn1Cc1ccccc1OC	-12.8%	–
COC(=O)c1ccc2nc(-c3ccc(C)cc3)c(Cc3ccc(OC)cc3C)n2c1	-2.33%	–
COc1cc(C=C(OC(C)=O)c2ccc3c(c2)OCO3)cc(OC)c1OC	-4.33%	–
CC(=O)c1cccc(-c2cnc3c(NC=O)cc(-c4ccc(N(C)C)cc4)cn23)c1	19.6%	–
CC=CCn1c(SCCCc2ccccc2)nc2c1c(=O)[nH]c(=O)n2C	-14.7%	–
C#CCOCCOCCOCCNc1nc(N2CCN(C(=O)[C@H](CCC(=O)O)n3cc(CN)nn3)CC2)nc(N2CCN(C(=O)[C@H](CCC(=O)O)n3cc(CN)nn3)CC2)n1	-8.97%	–
CCC(C)(O)C(=O)OC1C(=O)OC2CC3C(C)=CC(=O)C(O)C3(C)C3C4(O)OCC23C1C(C)C4O (configuration not stated)	–	0.316 µM (active)
COc1ccc(/C=C/c2ccnc3ccccc23)cc1OC	-15.9%	–
Fc1ccc2[nH]c3c(N4CCN(Cc5ccc6c(c5)OCO6)CC4)ncnc3c2c1	–	6.31 µM (active)
CCc1ccc(-c2nn(-c3ccccc3)cc2CSC(=N)N)cc1	–	11.2 µM (active)
Cc1csc(NCC(=O)c2c[nH]c3ccccc23)n1	-23%	–
Cc1cccc(C)c1NC(=O)C(c1cccc2ccccc12)n1c(=O)c(-c2ccco2)nc2ccccc21 (configuration not stated)	-16.4%	–
Cc1ccc(C)c(-n2c(SCC(=O)O)nc3sc4c(c3c2=O)CCCC4)c1	-18.6%	–
O=C(Cc1ccc2c(c1)CCCC2)Nc1ccccc1Cl	-2.79%	–
Cc1cccc(NC(=O)NC(=S)NC(=O)c2ccccc2)c1	–	10 µM (active)
CN(Cc1cn(Cc2ccc(C(F)(F)F)cc2)nn1)C1CN(Cc2cn(Cc3ccc(C(F)(F)F)cc3)nn2)S(=O)(=O)C1 (configuration not stated)	-28%	–
c1ccc(Cc2c(-c3ccco3)nc3c4ccccc4ccn23)cc1	-0.586%	–
C#CCOCCOCCOCCNc1nc(N2CCN(C(=O)Cn3cc(CCO)nn3)CC2)nc(N2CCN(C(=O)[C@H](CCCCN)n3cc(CCCC)nn3)CC2)n1	7.77%	–
Cc1ccc2nc(-c3ccccc3)c(CC3CCCCC3)n2c1	-3.43%	–
COc1ccccc1Cc1c(-c2ccc(Cl)cc2)nc2ccc(Cl)cn12	-18.1%	–
